Results filed as inconclusive are left out. Active and inactive are the calls of the source. Calls follow the shape of the dose curve; as a rule, active = well fitted curve in the direction sought with a large enough effect; inconclusive = small, poorly fitted or top-dose-only effect, or another doubt; inactive = no such curve, though single readings can be large; an effect the other way counts as inactive or inconclusive. Where a SMILES comes first, the peptide text is derived from it.
How the values were obtained:
[1] = target: Calcium and integrin-binding protein 1 (Homo sapiens) (UniProt Q99828); test: Primary qHTS for Identification of Calcium Integrin Binding Protein 1 (CIB1) Competitor (AID 1508620);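 also: GST tagged CIB1 binding a fluorescein labelled alphaIIb integrin peptide tracer; top concentration of the series differs between compounds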
Calcium and integrin-binding protein 1 (Homo sapiens), sequence (Q99828 whole entry, looked up): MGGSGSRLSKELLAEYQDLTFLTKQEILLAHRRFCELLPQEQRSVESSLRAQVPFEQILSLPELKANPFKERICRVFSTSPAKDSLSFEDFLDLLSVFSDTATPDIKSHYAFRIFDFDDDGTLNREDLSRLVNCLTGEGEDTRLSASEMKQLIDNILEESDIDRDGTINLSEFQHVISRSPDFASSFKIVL
How it was run: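 Fluorescence polarization competition: GST-tagged CIB1 (1 uM final) preincubated with compound 15 min at room temperature, then FITC-labelled alphaIIb peptide (100 nM final) added. After 15 min at room temperature, polarization read at Ex 480/Em 540.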

[2] = Primary qHTS for inhibitors of nuclear receptor binding SET domain protein 2 (NSD2) in an isogenic RCH-ACV NSD2 p.E1099K mutant (9B) (AID 1645876); also: nearly all actives have a fitted effect of over 70% in size
[3] = Primary qHTS for inhibitors of nuclear receptor binding SET domain protein 2 (NSD2) in an RCH-ACV wild type WT cells (2C) (AID 1645877); also: nearly all actives have a fitted effect of over 70% in size
% is scaled to controls: 0 for no effect and ±100 for the full control effect.

C=CCC1=C[C@]2(OC)[C@H](C)[C@@H](c3ccc(OC)c(OC)c3)O[C@]2(OC)CC1=O
inactive: Potency [1] | Potency [2] | Potency [3]

COc1cc(C2Oc3c(OC)cc(CCCO)cc3C2CO)ccc1O (configuration not stated)
inactive: Potency [1] | Potency [2] | Potency [3]

CC1CCC2(C(=O)O)CCC3(C)C(=CCC4C5(C)CCC(O)C(C)(C(=O)O)C5CCC43C)C2C1(C)O (configuration not stated)
inactive: Potency [1] | Potency [2] | Potency [3]

O=C(O[C@H]1[C@H](Oc2ccc(O)cc2CO)O[C@H](CO)[C@@H](O)[C@@H]1O)c1ccccc1
inactive: Potency [1] | Potency [2] | Potency [3]

CSCC[C@H](NC(=O)[C@H](CO)NC(=O)[C@H](CCC(=O)O)NC(C)=O)C(=O)N[C@H](C=O)CC(=O)O (Ac-ESMD-aldehyde)
inactive: Potency [1] | activity change, negative = viability loss [2] -10.4% [at 9.23 µM] | activity change, negative = cell killing [3] -15.7% [at 9.23 µM]

C=CC(C)(CC/C=C(\C)C(=O)OC)OC1OC(COC(=O)CC(C)(O)CC(=O)O)C(O)C(O)C1O (configuration not stated)
inactive: Potency [1] | Potency [2] | Potency [3]

CCC(C)C(=O)O[C@H]1C[C@](C)(O)[C@]23OC(C)(C)[C@H](C[C@H](OC(=O)c4ccccc4)[C@]2(COC(C)=O)[C@H]1OC(=O)C(C)CC)[C@H]3OC(C)=O (some centres not stated)
inactive: Potency [1] | Potency [2] | Potency [3]

C=CC1(C)C=C2CC[C@H]3[C@@](C)(C(=O)O)CCC[C@]3(C)C2CC1 (some centres not stated)
inactive: Potency [1] | Potency [2] | Potency [3]

CC1CCC2(C(=O)OC3OC(CO)C(O)C(O)C3O)CCC3(C)C(=CCC4C5(C)CCC(O)C(C)(CO)C5CCC43C)C2C1(C)O (configuration not stated)
inactive: Potency [1] | Potency [2] | Potency [3]

Source: PubChem BioAssay (NCATS)
